# Laboratory results taken from PubChem BioAssay (EPA / NIEHS).
# Results filed as inconclusive are left out. Active and inactive are the calls of the source. How the source made its calls, unless noted: active means hit-call score of the fitted dose curve at least 0.9, where 1 is the maximum; inconclusive means response in the unintended direction; inactive means score below 0.9.
# Columns and labels:
# [1] = system: Thyroperoxidase (TPO), gene 54314; test: CCTE_Simmons_AUR_rTPO: CCTE's Amplex UltraRed Assay for Thyroperoxidase (TPO) Inhibition, Simmons Lab (AID 2283662);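 on AC50: potency for loss of signal meaning inhibition of peroxidase activity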
# In short: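 Rat thyroid microsomes (5 ug protein) with 25 uM Amplex UltraRed and 300 uM H2O2 in 200 mM phosphate buffer, 30 min at 37C in dark; fluorescence 544/590 nm. Eight concentrations, 5 nM–87.5 uM final, 0.5% DMSO, triplicate biological replicates.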
# [2] = target: Luciferin 4-monooxygenase (Photinus pyralis) (UniProt P08659); test: CCTE_Simmons_QuantiLum_inhib_2: CCTE's Firefly Luciferase Inhibition Assay, Simmons Lab (AID 2283767)
# Luciferin 4-monooxygenase (Photinus pyralis), sequence (P08659 whole entry, looked up): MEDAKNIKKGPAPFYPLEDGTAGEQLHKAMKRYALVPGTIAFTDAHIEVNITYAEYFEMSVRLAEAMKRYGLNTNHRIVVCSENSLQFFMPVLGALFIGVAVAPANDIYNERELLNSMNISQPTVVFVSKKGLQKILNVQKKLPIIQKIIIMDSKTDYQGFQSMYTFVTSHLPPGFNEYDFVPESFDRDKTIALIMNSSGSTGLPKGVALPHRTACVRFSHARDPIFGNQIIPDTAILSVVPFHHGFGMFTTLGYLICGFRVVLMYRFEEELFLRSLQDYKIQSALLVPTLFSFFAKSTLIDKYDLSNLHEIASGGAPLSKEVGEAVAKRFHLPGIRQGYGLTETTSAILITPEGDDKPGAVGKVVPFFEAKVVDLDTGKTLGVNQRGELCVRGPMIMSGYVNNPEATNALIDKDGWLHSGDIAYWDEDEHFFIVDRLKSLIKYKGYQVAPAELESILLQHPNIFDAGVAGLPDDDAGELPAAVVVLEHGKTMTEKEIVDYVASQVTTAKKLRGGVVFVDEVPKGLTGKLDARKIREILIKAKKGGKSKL
# In short: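 Cell-free QuantiLum luciferase, 5 ng/well; compounds 5 nM–87.5 uM final, 8 conc, 0.5% DMSO; 30 min, 37C, dark. Detection reagent (150 uM D-luciferin, 147 uM dATP, CoA, DTT, pH 7.8 final) injected per well, kinetic luminescence. Triplicate biological replicates.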
# [3] = target: Cellular tumor antigen p53 (Homo sapiens) (UniProt P04637); test: TOX21_p53_BLA_p4_ratio: Tox21 HCT-116 p53 Agonism Beta-lactamase Assay, Ratio, Phase 4 (AID 2283601)
# Cellular tumor antigen p53 (Homo sapiens), sequence (P04637 whole entry, looked up): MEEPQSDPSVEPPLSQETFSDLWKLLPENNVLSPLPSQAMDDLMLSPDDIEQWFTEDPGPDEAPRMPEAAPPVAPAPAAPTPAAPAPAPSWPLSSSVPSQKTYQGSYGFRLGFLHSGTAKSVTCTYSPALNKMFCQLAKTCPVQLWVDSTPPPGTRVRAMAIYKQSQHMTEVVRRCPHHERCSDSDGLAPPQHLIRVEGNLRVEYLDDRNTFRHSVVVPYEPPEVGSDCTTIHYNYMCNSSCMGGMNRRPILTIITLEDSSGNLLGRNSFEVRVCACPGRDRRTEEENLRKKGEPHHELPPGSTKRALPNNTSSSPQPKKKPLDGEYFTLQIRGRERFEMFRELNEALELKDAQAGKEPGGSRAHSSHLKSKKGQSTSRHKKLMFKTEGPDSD
# In short: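 HCT-116 p53 beta-lactamase reporter cells (4000/well) preincubated 5 h, then compound (217-fold dilution of DMSO stock) for 16 h at 37C. CCF4-AM substrate added 2 h at room temperature; 460/530 nm emission ratio fitted upward versus DMSO.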
# [4] = ACEA_ER_AUC_viability: ACEA Biosciences xCELLigence Real-Time Cell Analysis on Estrogen Receptor Agonism for Viability (AID 2283782);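 further: hit means loss of impedance signal meaning reduced cell growth or viability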
# In short: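 Read-out: real-time electrical impedance (RT-CES) area under curve, loss of signal taken as reduced viability, normalized to DMSO baseline. T-47D cells, charcoal-stripped serum medium, compounds up to 100 uM final, continuous exposure, 80 h.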
# PGR (gene 5241) [5] = target: PGR (gene 5241) (UniProt P06401); test: TOX21_PR_BLA_Followup_Agonist_ratio: Tox21 HEK293 Progesterone Receptor (PR) Agonism Beta-lactamase Follow-Up Assay, Ratio (AID 2283933)
# PGR (gene 5241), sequence (P06401 whole entry, looked up, the tested form may be a part): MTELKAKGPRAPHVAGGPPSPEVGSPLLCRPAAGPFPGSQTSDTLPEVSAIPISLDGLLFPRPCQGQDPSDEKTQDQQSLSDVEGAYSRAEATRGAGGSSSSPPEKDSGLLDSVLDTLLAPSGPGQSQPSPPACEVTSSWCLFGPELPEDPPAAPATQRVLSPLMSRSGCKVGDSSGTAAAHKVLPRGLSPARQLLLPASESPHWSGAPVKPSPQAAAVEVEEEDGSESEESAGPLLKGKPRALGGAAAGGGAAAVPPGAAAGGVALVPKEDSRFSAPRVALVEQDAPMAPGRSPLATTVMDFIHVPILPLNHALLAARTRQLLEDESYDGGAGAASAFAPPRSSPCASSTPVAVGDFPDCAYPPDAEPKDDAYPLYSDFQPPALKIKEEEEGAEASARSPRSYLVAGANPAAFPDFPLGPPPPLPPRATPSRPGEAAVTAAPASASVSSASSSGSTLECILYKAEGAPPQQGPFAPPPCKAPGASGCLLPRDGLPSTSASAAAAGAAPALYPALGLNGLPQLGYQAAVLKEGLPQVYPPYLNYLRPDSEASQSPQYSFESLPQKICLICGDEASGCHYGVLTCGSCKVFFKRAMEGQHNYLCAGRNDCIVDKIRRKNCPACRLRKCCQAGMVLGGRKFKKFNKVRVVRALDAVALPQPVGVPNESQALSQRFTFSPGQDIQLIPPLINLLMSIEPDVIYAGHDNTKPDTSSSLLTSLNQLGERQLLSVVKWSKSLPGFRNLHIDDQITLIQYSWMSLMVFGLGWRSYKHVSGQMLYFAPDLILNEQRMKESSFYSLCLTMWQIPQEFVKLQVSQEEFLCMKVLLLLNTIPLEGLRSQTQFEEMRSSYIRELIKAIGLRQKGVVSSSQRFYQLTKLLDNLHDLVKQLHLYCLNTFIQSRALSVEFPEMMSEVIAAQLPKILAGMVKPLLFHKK
# In short: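 Read-out: ratio of cleaved (ch2) to uncleaved (ch1) beta-lactamase substrate fluorescence, gain-of-signal relative to DMSO baseline. Cells: PR-UAS-bla HEK293T, 2% charcoal-stripped FBS; compound exposure 16 hr, 37C; substrate 2 hr, RT.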
# PGR (gene 5241) [6] = target: PGR (gene 5241) (UniProt P06401); test: TOX21_PR_BLA_Followup_Antagonist_ratio: Tox21 HEK293 Progesterone Receptor (PR) Antagonism Beta-lactamase Follow-Up Assay, Ratio (AID 2283934)
# In short: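 Read-out: blue/green beta-lactamase FRET ratio (cleaved ch2 over uncleaved ch1), fitted relative to DMSO baseline. Cells: PR-UAS-bla HEK293T, GAL4-UAS reporter, stimulated with 1 nM R5020 final; 16 hr compound exposure, 37C.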
# [7] = TOX21_PR_BLA_Followup_Agonist_viability: Viability Assessment in the Tox21 HEK293 Progesterone Receptor (PR) Agonism Beta-lactamase Follow-Up Assay (AID 2283935);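 further: signal loss means lower viability so actives are cytotoxic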
# In short: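 Luminescent ATP quantitation (CellTiter-Glo, 30 min, room temperature) in the same wells as the beta-lactamase read, on PR-UAS-bla HEK293T cells exposed to compound for 16 hr at 37C in 2% charcoal-stripped serum.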
# [8] = TOX21_PR_BLA_Followup_Antagonist_viability: Viability Assessment in the Tox21 HEK293 Progesterone Receptor (PR) Antagonism Beta-lactamase Follow-Up Assay (AID 2283936);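 further: cells exposed to compound with R5020 agonist for 16 h; hits lower the luminescence signal meaning cytotoxicity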
# In short: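 PR-UAS-bla HEK293T cells in medium with 2% charcoal-stripped FBS were treated with compounds plus R5020 for 16 hr at 37C. After the beta-lactamase read, CellTiter-Glo was added to the same wells and luminescence read after 30 min at room temperature.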
# PGR (gene 5241) [9] = target: PGR (gene 5241) (UniProt P06401); test: TOX21_PR_LUC_Followup_Agonist: Tox21 HEK293 Progesterone Receptor (PR) Agonism Luciferase Follow-Up Assay (AID 2283937; active means hit-call score of the fitted dose curve at least 0.9, where 1 is the maximum; inactive means score below 0.9)
# In short: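 Luminescence read-out (ONE-Glo, 30 min at room temperature) of PR-driven luciferase in HEK293-PR-A-luc cells after 16 h compound exposure at 37C; gain of signal fitted relative to DMSO baseline.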
# PGR (gene 5241) [10] = target: PGR (gene 5241) (UniProt P06401); test: TOX21_PR_LUC_Followup_Antagonist: Tox21 HEK293 Progesterone Receptor (PR) Antagonism Luciferase Follow-Up Assay (AID 2283938);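 further: curve fitted upward as signal gain over DMSO baseline despite antagonist label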
# In short: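 Cells are grown 5 days in charcoal-stripped-FBS assay medium, plated, left 5 h, then dosed with compound and incubated 16 h. ONE-Glo reagent is added and luminescence read after 30 min.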
# [11] = target: Thyroid hormone receptor alpha (Rattus norvegicus) + Thyroid hormone receptor beta (Rattus norvegicus) (UniProt P18113+P63059); test: TOX21_TR_LUC_GH3_Antagonist_Followup: Tox21 GH3 Thyroid Hormone Receptor Antagonism Luciferase Follow-Up Assay (AID 2283942)
# In short: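 Luminescence read-out (ONE-Glo, 30 min at room temperature) in GH3 reporter cells challenged with 1.0 nM T3 final. Compounds ran at 92 uM to 5nM over 15 concentrations for 24 h; DMSO served as negative control and baseline.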
# THRA (gene 7067) = THRA (gene 7067) (UniProt P10827); test: TOX21_TRA_COA_Antagonist_Followup_ratio: Tox21 Thyroid Hormone Receptor alpha Antagonism through Coactivator Recruitment Follow-Up Assay, Ratio (AID 2283953)
# THRA (gene 7067), sequence (P10827 whole entry, looked up, the tested form may be a part): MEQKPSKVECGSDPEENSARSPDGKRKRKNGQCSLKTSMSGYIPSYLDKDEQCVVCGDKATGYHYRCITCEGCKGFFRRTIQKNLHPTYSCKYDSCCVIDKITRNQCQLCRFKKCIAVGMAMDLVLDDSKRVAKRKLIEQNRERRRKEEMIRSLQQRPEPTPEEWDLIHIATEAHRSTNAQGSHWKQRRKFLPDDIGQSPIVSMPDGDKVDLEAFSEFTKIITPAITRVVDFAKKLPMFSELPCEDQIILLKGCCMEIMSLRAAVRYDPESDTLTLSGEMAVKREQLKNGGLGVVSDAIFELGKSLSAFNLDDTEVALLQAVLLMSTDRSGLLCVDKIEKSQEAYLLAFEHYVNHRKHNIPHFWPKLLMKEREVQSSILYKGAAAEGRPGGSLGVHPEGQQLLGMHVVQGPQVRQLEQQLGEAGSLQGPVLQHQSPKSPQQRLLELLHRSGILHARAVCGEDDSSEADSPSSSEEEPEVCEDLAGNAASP
# In short: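 We measured antagonism of T3-type coactivator recruitment using a TR-FRET ratio (emission 520 and 495 nm) between a Tb-labelled anti-GST antibody on TRα LBD (2.5 nM) and SRC-2 peptide (200 nM). Activity was scaled between DMSO and T3 wells.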
# [12] = TOX21_TRB_BLA_Antagonist_Followup_viability: Viability Assessment in the Tox21 Thyroid Hormone Receptor beta Antagonism Beta-lactamase (BLA) Follow-Up Assay (AID 2283961)
# In short: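 TRβ-bla HEK293T (human TRβ LBD fused to GAL4 DBD), 3,000 cells/well, 2% charcoal-stripped FBS, phenol red-free medium; 18 h compound exposure, 37C; CellTiter-Glo 30 min RT; luminescence, loss-of-signal readout.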
# [13] = target: Retinoic acid receptor RXR-alpha (Homo sapiens) (UniProt P19793); test: TOX21_TR_RXR_BLA_Antagonist_Followup_ratio: Tox21 Thyroid Hormone Receptor beta Retinoid X Receptor alpha (RXRa) Antagonism Beta-lactamase (BLA) Follow-Up Assay, Ratio (AID 2283972)
# Retinoic acid receptor RXR-alpha (Homo sapiens), sequence (P19793 whole entry, looked up): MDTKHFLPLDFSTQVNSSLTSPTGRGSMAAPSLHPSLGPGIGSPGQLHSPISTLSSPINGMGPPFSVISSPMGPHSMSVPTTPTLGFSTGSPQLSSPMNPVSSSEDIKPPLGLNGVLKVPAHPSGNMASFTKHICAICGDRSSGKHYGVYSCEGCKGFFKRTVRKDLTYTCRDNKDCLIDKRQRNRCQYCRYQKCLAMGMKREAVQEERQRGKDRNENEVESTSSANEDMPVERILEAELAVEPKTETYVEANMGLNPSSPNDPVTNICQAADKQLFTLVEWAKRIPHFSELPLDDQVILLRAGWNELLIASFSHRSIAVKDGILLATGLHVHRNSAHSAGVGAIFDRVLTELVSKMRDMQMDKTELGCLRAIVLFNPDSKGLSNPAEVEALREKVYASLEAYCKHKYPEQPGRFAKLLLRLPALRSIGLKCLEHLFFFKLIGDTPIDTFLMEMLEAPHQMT
# In short: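 HEK293T RXRa-bla, 2% charcoal-stripped FBS medium, 16 h compound exposure at 37C, qHTS 11 conc x3. CCF4 FRET ratio ch2/ch1 (460:530), DMSO = baseline, loss-of-signal fit.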
# [14] = TOX21_TR_RXR_BLA_Antagonist_Followup_viability: Viability Assessment in the Tox21 Thyroid Hormone Receptor beta Retinoid X Receptor alpha (RXRa) Antagonism Beta-lactamase (BLA) Follow-Up Assay (AID 2283979)
# In short: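 RXRa-bla HEK293T cells (2,500/well, phenol red-free DMEM, 2% charcoal-stripped FBS) were attached 5 h, then exposed to compounds at 11 concentrations in triplicate for 16 h at 37C. Viability measured by CellTiter-Glo ATP luminescence, bidirectional fitting versus DMSO.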
# [15] = CCTE_Simmons_CellTiterGLO_HEK293T: Viability Assessment in CCTE's Assays for Thyroperoxidase (TPO) Inhibition, Simmons Lab (AID 2283665);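 on AC50: cells exposed to compound for 24 h before readout; actives reduce ATP signal below DMSO vehicle meaning cytotoxicity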
# In short: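 Luminescent ATP readout (CellTiter-Glo, 20 min at room temperature) after 24 hr exposure of HEK293T cells to 5 nM–87.5 uM final compound; signal loss relative to DMSO vehicle indicated cytotoxicity; dichlone titrated as positive control.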
# [16] = TOX21_PR_LUC_Followup_Antagonist_viability: Viability Assessment in the Tox21 HEK293 Progesterone Receptor (PR) Antagonism Luciferase Follow-Up Assay (AID 2283940)
# In short: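 Read-out: CellTiter-Glo ATP luminescence, loss of signal taken as reduced viability. Cells: HEK293-PR-A-luc, 3,000/well, 5 h settling, then 16 h compound exposure at 37C, 0% CO2.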
# [17] = TOX21_PR_LUC_Followup_Agonist_viability: Viability Assessment in the Tox21 HEK293 Progesterone Receptor (PR) Agonism Luciferase Follow-Up Assay (AID 2283941);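 further: loss of signal means cytotoxicity so actives lower viability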
# In short: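 Cytotoxicity counter-screen: ATP content by CellTiter-Glo luminescence, loss of signal = reduced viability. HEK293-PR-A-luc, 3,000 cells/well, compound exposure 16 h, 37C.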
structure (smiles),measurement,setting,value
OC(c1ccccc1)c1ccccc1,outcome,[1],inactive
same,outcome,[2],inactive
O=c1[nH]c2ccccc2s1,AC50,[1],31.3 µM (active)
same,outcome,[2],inactive
O=Cc1c2ccccc2c(Cl)c2ccccc12,outcome,[3],inactive
Cn1c(=S)[nH]c2ccccc21,AC50,[1],0.503 µM (active)
same,outcome,[2],inactive
O=C(O)c1c(Cl)ccc(Cl)c1Cl,outcome,[4],inactive
CC1(C)OC(=O)Nc2ccc(Br)cc21,outcome,PGR (gene 5241) [5],inactive
same,outcome,PGR (gene 5241) [6],inactive
same,outcome,[7],inactive
same,outcome,[8],inactive
same,outcome,PGR (gene 5241) [9],inactive
same,outcome,PGR (gene 5241) [10],inactive
COc1ccc2c(c1)N(C[C@H](C)CN(C)C)c1ccccc1S2,outcome,[3],inactive
same,AC50,[11],2.79 µM (active)
same,outcome,THRA (gene 7067),inactive
same,outcome,[12],inactive
same,outcome,[13],inactive
same,outcome,[14],inactive
CNC(=O)N(c1ccccc1)c1ccccc1,outcome,[3],inactive
S=c1[nH]c2cc(Cl)ccc2s1,AC50,[1],1.54 µM (active)
same,outcome,[15],inactive
same,outcome,[2],inactive
O=C(NO)c1ccccc1O,AC50,[1],0.358 µM (active)
same,outcome,[2],inactive
COc1cnc(NS(=O)(=O)c2ccc(N)cc2)nc1,outcome,[3],inactive
Cc1ccc(C=C2C(=O)C3(C)CCC2C3(C)C)cc1 (configuration not stated),outcome,[1],inactive
same,AC50,[15],15.3 µM (active)
CCC(=O)Oc1ccc2c(c1)CC[C@@H]1[C@@H]2CC[C@@]2(C)[C@H]1C[C@@H](OC(=O)CC)[C@@H]2OC(=O)CC,outcome,PGR (gene 5241) [5],inactive
same,AC50,PGR (gene 5241) [6],2.81 µM (active)
same,outcome,[7],inactive
same,outcome,[8],inactive
same,AC50,PGR (gene 5241) [9],16.8 µM (active)
same,outcome,PGR (gene 5241) [10],inactive
same,outcome,[16],inactive
same,outcome,[17],inactive
